Laboratory results published in the supplement of paper PMC10646978.
± gives the standard deviation.

Key:
Settings in all cases: modulator concentration 10 µM
[1] = test system: RAW-Dual (murine macrophage reporter line); experiment: NF-kB reporter (SEAP) activity fold change vs agonist alone; higher = enhanced NF-kB activity
Outline: (§1)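 RAW-Dual murine macrophage reporter cells were plated at 50 000 per well in 384-well plates, pin-transferred compound to 10 μM final, and pre-incubated for 1 hour at 37 °C before a PRR agonist was added and the cells incubated overnight. NF-κB activity was read from supernatant SEAP with QUANTI-Blue at 620 nm absorbance, and IRF activity from Lucia luciferase with QUANTI-Luc by luminescence. Each signal was expressed as fold change by dividing by the mean agonist-only control on the same plate. Two replicate plates were averaged, with errors obtained by propagation.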

[2] = test system: RAW-Dual (murine macrophage reporter line); experiment: IRF reporter (Lucia luciferase) activity fold change vs agonist alone; higher = enhanced IRF activity
Outline: as §1

[3] = test system: RAW-Dual (murine macrophage reporter line); experiment: viability score (confluency relative to resting cells, overnight) (fraction); higher = more viable, active = viable (0.7 or more)
Outline: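 RAW-Dual macrophages in 384-well plates were treated overnight with compound at 10 μM final. IncuCyte imaging recorded confluency, and IncuCyte software built two confluency masks across every imaged well. The viability score expresses confluency relative to resting cells and was judged against a cutoff, which a compound met only if both masks exceeded 70% of resting cells.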

[4] = agonist: CpG ODN 1826 0.5 ug/mL

| SMILES | NF-kB reporter [1, 4] | NF-kB reporter ([1]; agonist: LPS 0.1 ug/mL) | NF-kB reporter ([1]; agonist: MPLA […]) | IRF reporter ([2]; agonist: 3'3'-cGAMP 10 ug/mL) | IRF reporter ([2]; agonist: LPS 0.1 ug/mL) | IRF reporter ([2]; agonist: MPLA […]) | viability score [3] |
| --- | --- | --- | --- | --- | --- | --- | --- |
| Cc1c(NC(=S)NC(=O)c2ccccc2[N+](=O)[O-])cccc1-c1nc2ccccc2s1 | 1.09 ± 0.087 | 1.07 ± 0.073 | 0.933 ± 0.064 | 0.88 ± 0.021 | 1.47 ± 0.2 | 1.07 ± 0.2 | 1.02 (active) |
| COc1cc(/C=C/C(=O)/C=C(O)/C=C/c2ccc(O)c(OC)c2)ccc1O | 0.662 ± 0.16 | 1.14 ± 0.32 | 2.02 ± 0.15 | 0.0871 ± 0.0028 | 0.279 ± 0.091 | 0.517 ± 0.041 | 0.272 (inactive) |
| CCOC(=O)c1sc(NN=Cc2cccc(Cl)c2)nc1C | 1.04 ± 0.12 | 1.06 ± 0.059 | 0.89 ± 0.053 | 0.849 ± 0.039 | 1.57 ± 0.23 | 1.18 ± 0.18 | 1.01 (active) |
| CCN(CC)c1ccc(C=NN2C(=O)c3ccccc3C2=O)cc1 | 1.05 ± 0.088 | 1.08 ± 0.07 | 1.01 ± 0.061 | 0.827 ± 0.04 | 1.05 ± 0.1 | 1.11 ± 0.15 | 0.994 (active) |
| O=C1CCc2cc(OCCCCc3nnnn3C3CCCCC3)ccc2N1 | 1.52 ± 0.27 | 1.24 ± 0.38 | 1.18 ± 0.2 | 1.01 ± 0.043 | 1.32 ± 0.2 | 1.32 ± 0.12 | 0.991 (active) |
| O=C(C=Cc1ccc(Cl)c(Cl)c1)c1ccc2ccccc2c1O | 1.09 ± 0.1 | 1.06 ± 0.07 | 0.935 ± 0.085 | 0.96 ± 0.041 | 1.57 ± 0.23 | 1.25 ± 0.077 | 1.01 (active) |
| Cc1ccc(S(=O)(=O)O)cc1.NC(=O)c1cccc2cn(-c3ccc([C@@H]4CCCNC4)cc3)nc12 | 0.0798 ± 0.0034 | 0.142 ± 0.017 | 0.372 ± 0.027 | 0.041 ± 0.0076 | 0.0678 ± 0.01 | 0.0808 ± 0.016 | 0.881 (active) |
| COc1ccc(CNCc2ccc3ccccc3c2)cc1OC | 0.722 ± 0.064 | 1 ± 0.07 | 0.943 ± 0.05 | 0.784 ± 0.035 | 1.04 ± 0.059 | 0.961 ± 0.2 | 0.999 (active) |
| Cc1c(C(=O)OC(C)C)sc(NC(=O)C(C)(C)C)c1C(=O)OC(C)C | 0.823 ± 0.081 | 0.908 ± 0.044 | 1.09 ± 0.099 | 1 ± 0.06 | 1.56 ± 0.095 | 1.77 ± 0.16 | 0.985 (active) |
| COC(=O)/C=C/C(=O)OC | 1.2 ± 0.17 | 1.06 ± 0.17 | 1.01 ± 0.064 | 0.61 ± 0.019 | 1.19 ± 0.28 | 1.09 ± 0.12 | 1 (active) |
| c1ccc(CNc2nc(N3CCOCC3)nc(N3CCOCC3)n2)cc1 | 0.882 ± 0.24 | 0.947 ± 0.079 | 0.987 ± 0.081 | 0.758 ± 0.027 | 1.09 ± 0.12 | 1.24 ± 0.21 | 0.991 (active) |
| Br.COc1ccc(C2=NN(c3nc(-c4ccc(OC)c(F)c4)cs3)C(c3ccc(OC)cc3)C2)cc1 (configuration not stated) | 0.964 ± 0.068 | 0.997 ± 0.11 | 0.914 ± 0.1 | 0.805 ± 0.071 | 1.22 ± 0.08 | 1.05 ± 0.39 | 1.01 (active) |
| C#Cc1cccc(Nc2ncnc3cc4c(cc23)OCCOCCOCCO4)c1 | 0.937 ± 0.043 | 1 ± 0.11 | 1.11 ± 0.093 | 1.02 ± 0.05 | 1.2 ± 0.17 | 1.39 ± 0.36 | 1.02 (active) |
| Cc1cc(OCC(=O)NN=Cc2ccc(O)c([N+](=O)[O-])c2)ccc1Cl | 1.03 ± 0.29 | 1.04 ± 0.092 | 1.02 ± 0.093 | 1 ± 0.041 | 1.08 ± 0.2 | 1.13 ± 0.13 | 0.998 (active) |
| OCC1OC(Oc2ccc(O)cc2)C(O)C(O)C1O (configuration not stated) | 1.23 ± 0.3 | 0.965 ± 0.069 | 1.02 ± 0.08 | 0.891 ± 0.049 | 1.14 ± 0.2 | 1.2 ± 0.11 | 1 (active) |
| Cc1cc2ncc3c(n2n1)CCN(S(=O)(=O)N(C)C)C3 | 0.989 ± 0.11 | 1.01 ± 0.097 | 0.938 ± 0.043 | 1.03 ± 0.071 | 1.09 ± 0.081 | 1.05 ± 0.08 | 1 (active) |
| Clc1nc(N2CCOCC2)nc(N(c2ccccc2)c2ccccc2)n1 | 0.889 ± 0.077 | 0.908 ± 0.086 | 1.08 ± 0.12 | 1.02 ± 0.049 | 1.41 ± 0.22 | 1.53 ± 0.42 | 1.03 (active) |
| CCCc1cc(=O)oc2cc(OCC(=O)OC)c(Cl)cc12 | 1.1 ± 0.09 | 0.967 ± 0.13 | 1.03 ± 0.041 | 0.96 ± 0.13 | 1.04 ± 0.1 | 1.09 ± 0.18 | 0.998 (active) |

| SMILES | NF-kB reporter [1, 4] | NF-kB reporter ([1]; agonist: LPS 0.1 ug/mL) | NF-kB reporter ([1]; agonist: MPLA […]) | IRF reporter ([2]; agonist: 3'3'-cGAMP 10 ug/mL) | IRF reporter ([2]; agonist: LPS 0.1 ug/mL) | IRF reporter ([2]; agonist: MPLA […]) | viability score [3] |
| --- | --- | --- | --- | --- | --- | --- | --- |
| COC(=O)C1=C(C)NC(=O)CC1c1ccc(Cl)c(Cl)c1 (configuration not stated) | 0.982 ± 0.075 | 0.801 ± 0.065 | 0.957 ± 0.094 | 1.06 ± 0.036 | 1.16 ± 0.15 | 1.23 ± 0.19 | 1.01 (active) |
| OC(CNC1CCCCC1)Cn1c2ccc(Cl)cc2c2cc(Cl)ccc21 (configuration not stated) | 0.137 ± 0.03 | 0.219 ± 0.037 | 0.613 ± 0.042 | 0.11 ± 0.058 | 0.302 ± 0.018 | 0.436 ± 0.12 | 0.0501 (inactive) |
| CS(=O)(=O)c1cccc(C[C@H](NC(=O)c2c(Cl)cc3c(c2Cl)CCN(C(=O)c2ccc4ccoc4c2)C3)C(=O)O)c1 | 1.12 ± 0.17 | 1.22 ± 0.23 | 1.97 ± 1.1 | 1.07 ± 0.084 | 1.37 ± 0.41 | 1.31 ± 0.1 | 0.983 (active) |
| CCOc1ccc(Nc2oc(-c3ccc(COc4ccc(C)cc4)o3)nc2C#N)cc1 | 1.03 ± 0.082 | 0.717 ± 0.089 | 1.04 ± 0.099 | 0.998 ± 0.035 | 1.41 ± 0.24 | 1.67 ± 0.41 | 0.832 (active) |
| CCN[C@H]1CN(CCCOC)S(=O)(=O)c2sc(S(N)(=O)=O)cc21 | 1.01 ± 0.12 | 1.04 ± 0.059 | 0.975 ± 0.05 | 1.03 ± 0.067 | 0.913 ± 0.042 | 1 ± 0.12 | 1 (active) |
| COc1ccc(C)cc1NC(=O)CN(c1cccc(Br)c1)S(=O)(=O)c1ccccc1 | 0.904 ± 0.077 | 0.97 ± 0.053 | 0.915 ± 0.062 | 0.94 ± 0.023 | 1.11 ± 0.092 | 0.809 ± 0.18 | 1.02 (active) |
| N[C@@H](Cc1cc(I)c(Oc2cc(I)c(O)c(I)c2)c(I)c1)C(=O)O | 0.496 ± 0.045 | 0.804 ± 0.069 | 0.908 ± 0.19 | 0.572 ± 0.044 | 1.15 ± 0.2 | 1.23 ± 0.31 | 1.03 (active) |
| CCOc1ccc(Nc2nc(Nc3ccc(OCC)cc3)nc(N3CCOCC3)n2)cc1 | 0.35 ± 0.02 | 1.76 ± 0.13 | 2.82 ± 0.16 | 1.14 ± 0.083 | 4.42 ± 3 | 4.93 ± 2.5 | 0.762 (active) |
| Nc1ccc(S(=O)(=O)NCCO)cc1 | 0.983 ± 0.07 | 1.06 ± 0.12 | 0.996 ± 0.068 | 0.973 ± 0.042 | 1.4 ± 0.12 | 1.07 ± 0.11 | 1 (active) |
| COC(=O)C1=C(C)NC2=C(C(=O)CC(C)(C)C2)C1c1ccc(OC)c(O)c1 (configuration not stated) | 1.02 ± 0.095 | 0.981 ± 0.055 | 1.01 ± 0.069 | 1.01 ± 0.077 | 1.13 ± 0.16 | 1.05 ± 0.065 | 1.01 (active) |
| CC(=O)c1c(C)c2cnc(Nc3ccc(N4CCNCC4)cn3)nc2n(C2CCCC2)c1=O.Cl | 1.27 ± 0.47 | 1.14 ± 0.064 | 1.22 ± 0.1 | 0.363 ± 0.014 | 0.898 ± 0.16 | 0.966 ± 0.16 | 0.982 (active) |
| CC(=O)c1ccc(Nc2ncnc(Nc3ccc(C(C)=O)cc3)c2[N+](=O)[O-])cc1 | 1.04 ± 0.1 | 1.09 ± 0.076 | 0.939 ± 0.045 | 1.01 ± 0.091 | 1.06 ± 0.052 | 0.994 ± 0.076 | 0.991 (active) |
| O=C(O)c1cc([N+](=O)[O-])c(Nc2cccc3ccccc23)c([N+](=O)[O-])c1 | 0.879 ± 0.05 | 1.05 ± 0.068 | 0.888 ± 0.074 | 0.965 ± 0.057 | 1.31 ± 0.12 | 1.13 ± 0.22 | 1.01 (active) |
| CN(C)CCC=C1c2ccccc2CCc2ccccc21.Cl | 0.903 ± 0.19 | 1.26 ± 0.48 | 1.21 ± 0.17 | 0.423 ± 0.017 | 1.31 ± 0.44 | 1.12 ± 0.084 | 0.412 (inactive) |
| Cc1ccc(C)c(Cc2cc([N+](=O)[O-])ccc2C)c1 | 0.287 ± 0.023 | 0.436 ± 0.081 | 0.726 ± 0.026 | 1.28 ± 0.081 | 1.01 ± 0.084 | 1.57 ± 0.28 | 0.996 (active) |
| N#CC(=Cc1cc(Cl)ccc1OCc1c(F)cccc1Cl)c1nn(CCO)c(N)c1C#N | 1.37 ± 0.12 | 1.19 ± 0.072 | 0.806 ± 0.063 | 0.497 ± 0.03 | 0.931 ± 0.11 | 0.787 ± 0.049 | 0.164 (inactive) |
| O=C(O)c1ccc(NCn2nnc3ccccc32)cc1 | 1.05 ± 0.1 | 0.928 ± 0.12 | 1.03 ± 0.097 | 1 ± 0.032 | 1.37 ± 0.27 | 1.51 ± 0.23 | 1 (active) |
| CN1CCN(C(CNC(=O)c2ccccc2Br)c2ccc(F)cc2)CC1 (configuration not stated) | 0.878 ± 0.047 | 0.967 ± 0.12 | 0.944 ± 0.13 | 1.03 ± 0.053 | 1.06 ± 0.093 | 0.936 ± 0.34 | 1.01 (active) |
